PubChem BioAssay (NCATS)
Unmarked numbers belong to inactive results. Calls of active or inactive are those of the source. Calls follow the shape of the dose curve; as a rule, active = well fitted inhibition curve with a large enough effect; inconclusive = small, poorly fitted or top-dose-only effect; inactive = flat fitted curve, though single readings scatter.

Each molecule was assayed against Flap endonuclease 1 (Homo sapiens) (UniProt P39748) (assay: qHTS Validation Assay for the Inhibitors of Human Flap endonuclease 1 (FEN1) (AID 488816)). Conditions: FEN1 nuclease activity, fluorogenic DNA substrate; series mostly up to 57.1 µM; activity, negative = inhibition: at the top concentration.
Chain of Flap endonuclease 1 (Homo sapiens) (P39748 whole entry, looked up, the tested form may be a part): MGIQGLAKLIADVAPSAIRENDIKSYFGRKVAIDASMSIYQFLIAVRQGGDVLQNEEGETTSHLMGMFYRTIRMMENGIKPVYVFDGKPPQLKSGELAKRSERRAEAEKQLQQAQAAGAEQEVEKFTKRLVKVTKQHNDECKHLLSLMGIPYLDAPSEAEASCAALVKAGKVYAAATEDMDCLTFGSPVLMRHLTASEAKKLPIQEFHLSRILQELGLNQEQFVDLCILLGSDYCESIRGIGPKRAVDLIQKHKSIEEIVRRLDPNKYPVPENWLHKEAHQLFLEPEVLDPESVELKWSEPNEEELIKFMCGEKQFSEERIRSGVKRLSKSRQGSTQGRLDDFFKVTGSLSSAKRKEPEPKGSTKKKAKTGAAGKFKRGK
Source text: The major human flap endonuclease FEN1 is an efficient structure-specific enzyme that recognizes and cleaves a 5'-unannealed DNA flap. It belongs to the RAD2 family nucleases, which are involved in DNA metabolism and are highly conserved in prokaryotes and eukaryotes. FEN1 is a key enzyme in DNA replication, repair and maintenance of genomic stability. 5'-flap removal by FEN1 is critical for Okazaki fragment processing during lagging strand DNA synthesis, long-patch base excision repair (LP BER), and regulating or facilitating recombination events. […] Deletion of the yeast FEN1 gene, i.e. rad27, results in an increased frequency of short DNA (3-32 bp) repeats, micro- and mini-satellite formation, trinucleotide repeat expansion, spontaneous recombination events, and a severe growth defect in association with cell cycle arrest in late S/G2 phase. […] Cells from fen1-/- blastocysts show increased apoptotic cell death after ionizing radiation treatment, and chicken cells lacking the fen1 gene are hypersensitive to DNA alkylating agents, e.g. methylmethane sulfonate (MMS) and N-methyl-N'-nitro-N-nitrosoguanidine (MNNG), as well as hydrogen peroxide.
FEN1 is found to be increased in many human cancers, including lung, brain cancer, gastric cancer, prostate cancer, pancreatic cancer and breast cancer. […] In particular, elevation of FEN1 in hormone refractory human prostate cancer cells correlates with resistant to various anticancer agents including ionizing radiation, doxorubicin, paclitaxel and vinblastine.
Three uL of reagents (buffer in column 3 and 4 as negative control and 10 nM FEN1 in columns 1, 2, and 5-48) were dispensed into 1,536-well black solid-bottomed plate. Compounds (23 nL) were transferred via Kalypsys pin tool equipped with 1536-pin array (10 nL slotted pins, V&P Scientific, San Diego, CA). The plates were then incubated for 15 min at room temperature, and 1 uL substrate (50 nM final concentration) were added to start the reaction read twice at 0 min read and 15 min on ViewLux reader. Throughout the screen, reagent bottle and all liquid lines were chilled and made light-tight to minimize reagent degradation. All screening operations were performed on a fully integrated robotic system (Kalypsys, San Diego, CA) containing one RX-130 and two RX-90 anthropomorphic robotic arms (Staubli, Duncan, SC). Library plates were screened starting from the lowest and proceeding to the highest concentration, and a "double-dipping" step of the highest concentration was required to access higher concentrations of compounds. Vehicle-only plates, with DMSO being pin-transferred to the entire column 5-48 compound area, were inserted uniformly at the beginning and the end of each library in order to monitor for and record any shifts in the background, which can be affected by reagent dispensers or loss in enzyme activity overtime. Screening data was corrected, normalized, and concentration-effect relationships were derived by using publicly-available curve fitting algorithms developed in-house (http://ncgc.nih.gov/pub/openhts). A four parameter Hill equation was fitted to the concentration-response data by minimizing the residual error between the modeled and observed responses.
% is scaled to controls: 0 for no effect and ±100 for the full control effect; potency is read from the fitted curve at half-maximal effect.

SMILES | Potency | activity, negative = inhibition [%]
N.N.O=C(O)C1(C(=O)O)CCC1.[Pt+2] | 29.9 µM (active) | –
O=C1c2ccccc2C(=O)c2c(NCCc3ccc(O)cc3)ccc(NCCc3ccc(O)cc3)c21 | – | -17.4
O=Nc1c(-c2c(O)[nH]c3ccccc23)[nH]c2ccccc12 | – | -24.6
S=C(Nc1ccccc1)Nc1nccs1 | – | -14.2
Oc1cc2c(c(Cl)c1O)CCNCC2c1ccccc1 (configuration not stated) | – | -15.8
C1CCC(N=C(NC23CC4CC(CC(C4)C2)C3)N2CCOCC2)CC1 | – | -9.71
CCc1ccc(/C=C2/SC(=S)NC2=O)cc1 | – | -8.56
N#C/C(=C\c1ccc(O)c(O)c1)C(=O)Nc1ccccc1 | 18.9 µM (active) | –
Nc1c(S(=O)(=O)O)cc(Nc2ccc(Nc3nc(Cl)nc(Nc4ccc(S(=O)(=O)O)cc4)n3)c(S(=O)(=O)O)c2)c2c1C(=O)c1ccccc1C2=O | 0.947 µM (active) | –
CN1C2CCCC1CC(NC(=O)c1nn(C)c3ccccc13)C2 (configuration not stated) | – | -2.26
C[C@H](Cc1ccccc1)Nc1ncnc2c1ncn2[C@@H]1O[C@H](CO)[C@@H](O)[C@H]1O | – | -6.72
Cc1cccc(/C=C/c2ccccc2)n1 | – | -2.12
